Assay results: PubChem BioAssay
A number with no mark means an inactive call. Calls of active or inactive are those of the source.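 The calls were made as follows, unless noted: active = mean inhibition over 43.08%, the solvent-only control mean plus 3 SD; inactive = the rest.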

Columns and labels:
[1] = target: Nuclear receptor coactivator 3 (Homo sapiens) (UniProt Q9Y6Q9); test: SRC3 coactivator transcriptional activity inhibitors, confirmation, cell-based, luminescence, quadruplicate (AID 588792); details: HEK293 GAL4-SRC3 luciferase reporter, at 3.6 µM, active compounds read high;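 also: 0% = DMSO treated cells and 100% = gossypol at 36 µM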
Nuclear receptor coactivator 3 (Homo sapiens), sequence (Q9Y6Q9 whole entry, looked up, the tested form may be a part): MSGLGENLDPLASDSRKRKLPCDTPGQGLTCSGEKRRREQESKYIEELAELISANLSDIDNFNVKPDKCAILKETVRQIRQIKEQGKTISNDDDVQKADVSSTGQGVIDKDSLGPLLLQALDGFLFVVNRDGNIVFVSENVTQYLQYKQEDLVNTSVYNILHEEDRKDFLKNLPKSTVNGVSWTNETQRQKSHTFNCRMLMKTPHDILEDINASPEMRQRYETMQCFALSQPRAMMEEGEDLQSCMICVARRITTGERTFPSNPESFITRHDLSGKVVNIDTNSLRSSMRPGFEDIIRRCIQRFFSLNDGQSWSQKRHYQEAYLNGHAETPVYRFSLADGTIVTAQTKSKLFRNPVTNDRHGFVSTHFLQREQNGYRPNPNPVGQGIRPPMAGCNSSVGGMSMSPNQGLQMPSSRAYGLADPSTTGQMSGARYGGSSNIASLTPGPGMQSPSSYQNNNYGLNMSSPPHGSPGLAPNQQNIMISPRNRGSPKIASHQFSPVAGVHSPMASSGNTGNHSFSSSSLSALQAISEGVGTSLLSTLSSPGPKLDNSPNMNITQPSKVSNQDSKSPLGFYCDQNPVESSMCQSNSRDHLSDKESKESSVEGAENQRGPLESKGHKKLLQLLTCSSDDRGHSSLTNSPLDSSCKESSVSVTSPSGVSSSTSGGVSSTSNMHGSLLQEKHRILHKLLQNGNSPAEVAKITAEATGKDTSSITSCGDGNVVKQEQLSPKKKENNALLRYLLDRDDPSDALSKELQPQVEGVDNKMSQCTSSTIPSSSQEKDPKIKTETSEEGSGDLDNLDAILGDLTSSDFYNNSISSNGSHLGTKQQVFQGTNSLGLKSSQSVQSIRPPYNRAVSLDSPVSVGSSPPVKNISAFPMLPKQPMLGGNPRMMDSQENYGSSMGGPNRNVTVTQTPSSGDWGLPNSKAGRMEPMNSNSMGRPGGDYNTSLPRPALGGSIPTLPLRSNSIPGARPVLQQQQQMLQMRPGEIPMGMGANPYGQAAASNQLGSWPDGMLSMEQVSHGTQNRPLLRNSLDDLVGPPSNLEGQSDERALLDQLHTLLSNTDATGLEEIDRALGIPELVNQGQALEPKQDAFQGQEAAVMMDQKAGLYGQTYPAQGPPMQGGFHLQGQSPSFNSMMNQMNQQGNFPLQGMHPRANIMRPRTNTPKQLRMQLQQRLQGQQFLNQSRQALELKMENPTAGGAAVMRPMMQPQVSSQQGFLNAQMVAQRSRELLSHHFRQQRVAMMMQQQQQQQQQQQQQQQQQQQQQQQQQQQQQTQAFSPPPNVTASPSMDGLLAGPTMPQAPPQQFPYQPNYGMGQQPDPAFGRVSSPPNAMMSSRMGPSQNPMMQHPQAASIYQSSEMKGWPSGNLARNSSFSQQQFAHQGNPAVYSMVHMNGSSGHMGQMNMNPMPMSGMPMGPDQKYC

[2] = system: transactivating tegument protein VP16 (Human herpesvirus 1), Gal4-VP16 luciferase reporter; test: VP16 transactivation inhibitors, counter-screen for SRC3 inhibitor project, cell-based, luminescence, high throughput (AID 588794; in the data active = inhibition above about 30%); details: mammalian cells, VP16-driven luciferase reporter luminescence; at 3.6 µM; active compounds read high

Row | Compound | inhibition [1] | inhibition [2]
1 | Cc1[nH]n(C)c(=O)c1N=Nc1ccc(S(C)(=O)=O)cc1 | 8.44% | -1.15%
2 | CC(Oc1ccc(Cl)cc1)C(=O)NCCN1C(=O)S/C(=C\c2cccnc2)C1=O (stereo unspecified) | 4.29% | -2.64%
3 | CC1=C/C(=N\OS(=O)(=O)c2ccccc2)C(C)=CC1=O | 19.7% | 9.07%
4 | COc1ccc(C(C(=O)NC2CCCCC2)N(C(=O)CCl)c2ccc(OC)cc2)cc1 (stereo unspecified) | 64.4% (active) | 27.2%
5 | C=CCOn1c(C)c(C(C)=O)c2c3nonc3ccc21 | 42% | 25.4%
6 | N#Cc1c(NCc2ccccc2)ccnc1Cl | 27.5% | 15.9%
7 | Brc1ccc2ncc3ccccc3c2c1 | 40.2% | 19.1%
8 | Cc1cc(=O)oc2cc(NC(=O)COc3cccc(C(F)(F)F)c3)ccc12 | 7.34% | -7.4%
9 | Cc1cccc(/C=N/n2c(-c3ccncc3)n[nH]c2=S)c1 | 11.2% | 2.95%
10 | Cc1ccc(-c2csc(NC(=O)c3cccc(C)c3)c2C(=O)O)cc1 | -6.27% | 0.42%
11 | CC(=O)c1c(C)[nH]c(C(=O)OCC(=O)Nc2ccc(C)cc2[N+](=O)[O-])c1C | 32.4% | 52.8% (active)
12 | COc1ccc2c(=O)c3c(=O)n(CCc4ccccc4)c(C(C)C)nc3oc2c1 | 4.29% | 17.5%
13 | COc1ccc(S(=O)(=O)N2CCCCCC2)cc1C(=O)N(C)CC(=O)Nc1cc(C)ccc1C | 8.3% | 10.6%
14 | C=CCc1cccc(/C=N/NC(=O)CCC(=O)Nc2ccc(F)cc2)c1O | 26.2% | 21.1%
15 | Cc1cc(C(F)(F)F)c(C#N)c(SCC(=O)Nc2nc3ccccc3s2)n1 | 49.7% (active) | 37.2% (active)
16 | Cc1sc(-c2ccccn2)nc1OC(=O)c1ccc(F)cc1F | 13.9% | 16.1%
17 | FC(F)(F)c1cccc(NC(=S)N(CCCN2CCCC2)Cc2cccn2Cc2ccc(Cl)cc2)c1 | -14.5% | 0.12%
18 | Cc1ccnc(OC(C(=O)O)C(OCc2ccccc2)(c2ccccc2)c2ccc(C(F)(F)F)cc2)n1 (stereo unspecified) | 8.84% | 12.4%
19 | Cc1ccccc1OCCNC(=O)c1ccccc1Sc1ccccc1C#N | 6.19% | 1.44%
20 | CC(=O)c1c(C)[nH]c(C(=O)OCC(=O)Nc2c(C)cccc2C)c1C | 16.8% | 13.5%
21 | CCCCNS(=O)(=O)c1ccc(S(=O)(=O)NCc2ccncc2)cc1 | 16.5% | 25.1%
22 | CC1=C(C(=O)N(C)C)CC(CC(=O)NCCCCc2ccccc2)C(=O)N1Cc1ccc(C(C)(C)C)cc1 (stereo unspecified) | -10.1% | -1.43%
23 | O=C(Nc1nc2ccccc2s1)C1c2ccccc2Oc2ccccc21 | 39.2% | 21.4%
24 | CCN(CC)c1ccc(/C=N/NC(=O)c2cnccn2)c(O)c1 | 45.2% (active) | 52.3% (active)
25 | CN(C)S(=O)(=O)c1cccc(-c2nn(-c3ccccc3)cc2/C=C(\C#N)c2nc3ccccc3[nH]2)c1 | 1.73% | -4.19%

Row | Compound | inhibition [1] | inhibition [2]
26 | COc1ccc(-c2csc(NC(=O)c3ccc(S(=O)(=O)N4CCc5ccccc5C4)cc3)n2)cc1 | 25.1% | 24.1%
27 | CC(=O)c1c(O)cc2c3c1OC(C)(C)C1CCC(C)(CC31)O2 (stereo unspecified) | 46.2% (active) | 30.9% (active)
28 | Cc1ccc(-n2cccn2)c(CN2CCCC(C(=O)c3sccc3C)C2)c1 (stereo unspecified) | 18.9% | 32.1% (active)
29 | NC(=S)NN=C(Cc1ccccc1)Cc1ccccc1 | 22.4% | 15.6%
30 | CCCCC(=O)NC(c1ccco1)c1cc(Cl)c2cccnc2c1O (stereo unspecified) | 16.4% | 10.6%
31 | COc1ccccc1C(=O)OCC(=O)c1ccc(CNC(C)=O)s1 | 10.4% | -0.94%
32 | CCCOc1cccc(C(=O)Nc2cc(NC(=O)c3ccco3)ccc2OC)c1 | 10.8% | 2.92%
33 | COc1cccc(-c2csc3ncnc(Sc4nnnn4C)c23)c1 | 5.54% | 21.9%
34 | O=C(c1ccc(S(=O)(=O)Cc2cc(F)ccc2F)c([N+](=O)[O-])c1)N1CCCCC1 | -2.8% | -0.48%
35 | O=C(NCC1CCCO1)c1cccc2c1C(=O)c1ccc(N3CCC(Cc4ccccc4)CC3)cc1S2(=O)=O (stereo unspecified) | -2.13% | 10.6%
36 | Cn1nc(C(F)(F)F)cc1C(=O)Nc1ccc(Cl)cc1 | 4.63% | 8.1%
37 | CCOc1ccc(CNC(=O)C2Cc3cc(S(=O)(=O)N4CCCC4)ccc3N2C(C)=O)cc1 (stereo unspecified) | 4.56% | 8.25%
38 | Cn1c(SCC(=O)Nc2ccc(Cl)cc2)nc(O)cc1=O | -1.75% | -9.43%
39 | C[C@H](NC(=O)Nc1ccccc1F)C(=O)O | 5.66% | 3.39%
40 | O=C(NCCNc1ccc([N+](=O)[O-])cc1C(F)(F)F)c1cccc(F)c1 | 15.4% | 12.6%
41 | CCOc1cc(C(=O)N2CCC(CC3CC(c4ccc(Cl)cc4)=NO3)(C(=O)NCC3CCCCC3)CC2)cc(OCC)c1OCC (stereo unspecified) | 6.12% | 7.56%
42 | CC1CCc2c(sc(NC(=O)c3ccco3)c2C(=O)O)C1 (stereo unspecified) | 18.1% | 36.3% (active)
43 | O=C(CCc1ccccc1)N/N=C/c1cc(Br)ccc1O | 24.5% | 17.2%
44 | O=C1/C(=C/c2cccnc2)SC(=S)N1C1CCS(=O)(=O)C1 (stereo unspecified) | -0.1% | 21%
45 | COc1cc(C(=O)NC2CCCc3c2cnn3-c2ccccc2F)cc(OC)c1OC (stereo unspecified) | 2.41% | 21%
46 | O=C1CC(=O)OC(c2ccc([N+](=O)[O-])cc2)O1 | 26.8% | 40.5% (active)
47 | Cc1nc(SCC(=O)NNC(=O)c2ccc(F)cc2)c2ccccc2n1 | -5.28% | -10.9%
48 | CCN(CC)CCOc1c(Br)ccc2c1sc1nc3n(c(=O)c12)CCC3 | -18.1% | 2.47%
49 | CC(=O)Nc1ccc(NC(=O)c2ccc(N(Cc3ccccc3C)S(C)(=O)=O)cc2)cc1 | -0.29% | -7.31%
50 | O=C(CN1C(=O)C(=O)N(C2CCCC2)C1=O)Nc1ccccc1OC(F)F | 10.1% | -11.8%

Row | Compound | inhibition [1] | inhibition [2]
51 | COc1ccc(C(Cl)=C(C=O)c2ccc(OC)c(OC)c2)cc1OC | 22.3% | -10.7%
52 | CC(C)c1nc(Cl)c(C#N)c2c1CCCC2 | 26% | 37% (active)
53 | Clc1ccc2nnnc(-c3ccccc3)c2c1 | 65.8% (active) | 68% (active)
54 | CC12CN3CC(C)(CN(C1)C3c1ccccc1F)C2 (stereo unspecified) | 2.53% | 4.18%
55 | COc1cccc(/C=N/NC(=O)C(C)n2nc(C)c([N+](=O)[O-])c2C)c1O (stereo unspecified) | 10.2% | 27.4%
56 | CN1/C(=C\C(=O)C[n+]2cccc(Br)c2)C(C)(C)c2ccccc21 | 25.3% | 21.2%
57 | OCC(O)C(O)C(O)C(O)C1NCCS1 (stereo unspecified) | -6.42% | -4.51%
58 | COC(=O)c1cc(S(=O)(=O)NCCc2ccc(Cl)cc2)c[nH]1 | 29.2% | 18.4%
59 | CS(=O)(=O)c1ccc(Sc2nc3ccccc3s2)c([N+](=O)[O-])c1 | 45.8% (active) | 19.5%
60 | COc1cc(C(=O)Nc2nc(-c3cccs3)cs2)cc(OC)c1OC | -9.35% | -21.8%
61 | CN(Cc1cccc(F)c1)C(=O)C1CC(=O)N(Cc2ccco2)C1 (stereo unspecified) | -0.39% | -6.54%
62 | CC(=O)c1c(C(C)=O)c(C)n(-c2ccc3ncccc3c2)c1C | 15.4% | 6.55%
63 | CN(C)c1ccc(C=c2c3cc([N+](=O)[O-])ccc3n3c2cc(-c2ccccc2)[n+]3C)cc1 | 38.4% | 56.7% (active)
64 | O=C(N/N=C/c1cc(Cl)ccc1O)c1ccncc1 | 16.7% | 35.7% (active)
65 | CC(C)C(C)NC(=O)CSc1ccc(S(=O)(=O)N2CCOCC2)cn1 (stereo unspecified) | -6.95% | 8.39%
66 | COc1ccc(N/N=C/c2c(C(=O)O)ccc3ccccc23)cc1 | 31.2% | 36.5% (active)
67 | CCc1ccc(/C=C/c2c([N+](=O)[O-])c(=O)n(C)c(=O)n2C)cc1 | 39.7% | 41.3% (active)
68 | O=C(CCc1ccncc1)NC1CCCc2c1cnn2-c1ccc(F)cc1F (stereo unspecified) | 0.71% | 18.6%
69 | CCN(CC)S(=O)(=O)c1cc(NC(=O)C(C)OC(=O)c2[nH]c(C)c(C(C)=O)c2C)ccc1C (stereo unspecified) | 16% | 8.36%
70 | Cc1ccc(OCC(O)CN2CCN(CC(O)COC(C)C)CC2)c(C(C)(C)C)c1 (stereo unspecified) | 8.73% | 13.2%
71 | CCc1nc(Nc2ccc3nccnc3c2)c2oc3ccccc3c2n1 | 5.99% | 13.6%
72 | O=C(N/N=C/c1c(O)ccc2ccccc12)c1ccc(CO)nc1 | 26.3% | 41.3% (active)
73 | CC1CCCCC1NC(=O)Cn1cnc2ccccc2c1=O (stereo unspecified) | 10.5% | -4.34%
